Where “and” joins values, the source holds several entries; their conditions need not be identical. Equal entries are not always repeated. Structures can show the parent of a compound that is named as a salt.
Key:
Test in all cases: cell viability relative to vehicle control; higher = less cytotoxic
Conditions in all cases: 10 µM
[1] = tested on: K562
Method in brief: (§1)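 Each screen used CRISPR-edited mutant and wild-type clones from four leukaemia lines. Compounds were acoustically dispensed at a single 10 µM dose, and CellTiter-Glo luminescence was read after 48 h with the supernatant first removed. Viability was analysed in Genedata Screener and given as percent of the on-plate vehicle control.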

[2] = tested on: MARIMO
Method in brief: as §1

[3] = tested on: MOLM14
Method in brief: as §1

[4] = tested on: OCI-AML2
Method in brief: as §1

Row | Compound | cell viability ([1]; SRSF2 genotype: SRSF2 P95H/wt) | cell viability ([1]; SRSF2 genotype: SRSF2 wt/wt) [%] | cell viability ([2]; SRSF2 genotype: SRSF2 P95H/wt) [%] | cell viability ([2]; SRSF2 genotype: SRSF2 wt/wt) [%] | cell viability ([3]; SRSF2 genotype: SRSF2 P95H/wt) [%] | cell viability ([3]; SRSF2 genotype: SRSF2 wt/wt) [%] | cell viability ([4]; SRSF2 genotype: P95H/wt) [%] | cell viability ([4]; SRSF2 genotype: wt/wt) [%]
1 | O=C(O)CC[C@H]1CC[C@@](c2cc(F)ccc2F)(S(=O)(=O)c2ccc(Cl)cc2)CC1 | 102% and 101% | 97.9 | 91.6 | 92.1 | 98.3 | 99.2 | 102 | 97
2 | CC1CCN(CC[C@H]2CCCN2S(=O)(=O)c2cccc(O)c2)CC1 | 101% | 95 | 97.8 | 106 | 96.5 | 103 | 92.9 | 98.7
3 | O=C(Nc1ccc(O)c(C(=O)O)c1)c1cccc(NC(=O)c2ccco2)c1 | 103% and 105% | 99.4 | 97.2 | 100 | 104 | 102 | 105 | 105
4 | COc1cc(OC)c(NC(=O)Nc2cc(C)on2)cc1Cl | 91.9% and 83.8% | 85.7 | 86.4 | 86.6 | 61.3 | 74.5 | 73.4 | 74.3
5 | CC1OC(OC2C(OC3CCC4(C)C(CCC5(C)C4CC=C4C6CC(C)(C)CCC6(C(=O)OC6OC(COC7OC(CO)C(O)C(O)C7O)C(O)C(O)C6O)CCC45C)C3(C)CO)OCC(O)C2O)C(O)C(O)C1O (configuration not stated) [Dipsacoside B] | 101% and 103% | 104 | 97.5 | 98.2 | 106 | 98.3 | 101 | 103
6 | Cc1cc(Nc2ncc3c(n2)N(C)C(=O)N(c2cc(NC(=O)c4cccc(C(F)(F)F)c4)ccc2C)C3)n(C)n1 [Pluripotin (SC1)] | 35.1% and 35.2% | 30.4 | 22.1 | 21.8 | 7.16 | 7.23 | 12.7 | 20.3
7 | Cc1ccc([N+](=O)[O-])cc1S(=O)(=O)N(C)/N=C/c1cnc2ccc(Br)cn12 | 28.6% and 22.3% | 21 | 7.47 | 3.68 | 0.68 | 0.5 | 1.7 | 17.4
8 | CCCCCCCCOc1ccccc1C(=O)Nc1ccc(C(=O)OCC[N+](C)(CC)CC)cc1 [Otilonium Bromide] | 78.5% and 92% | 92.3 | 84.9 | 84.5 | 76.7 | 89 | 34.4 | 70.2
9 | COc1cc2c(cc1OC)[C@@H]1Cc3ccc(OC)c(OC)c3CN1CC2 [Tetrahydropalmatine hydrochloride] | 89.6% and 96.5% | 95.6 | 91.4 | 93.7 | 93.4 | 101 | 103 | 83.9
10 | Cc1c(C(=O)Nc2ccc(Oc3ccnc4[nH]cc(-c5ccccc5)c34)c(F)c2)c(=O)n(-c2ccc(F)cc2)n1C | 75.3% and 86.8% | 76.8 | 84.7 | 88.2 | 8.77 | 13.1 | 24.8 | 35.5
11 | CCC(C)SSc1ncc[nH]1 (configuration not stated) | 14.2% and 15.1% | 11.6 | 6.03 | 4.97 | 1.56 | 3.76 | 4.83 | 3.63
12 | O=C(O)C1=CO[C@@H](O[C@@H]2O[C@H](CO)[C@@H](O)[C@H](O)[C@H]2O)[C@@H]2C(CO)=CC[C@H]12 [Geniposidic acid] | 105% and 91.2% | 93.8 | 89.8 | 105 | 92.5 | 91.6 | 90.8 | 107
13 | N[C@@H](C(=O)N[C@@H]1C(=O)N2C(C(=O)O)=C(Cl)CS[C@H]12)c1ccccc1 [Cefaclor] | 109% and 110% | 113 | 104 | 104 | 108 | 106 | 112 | 123
14 | CC1(C)[C@@H](O)CC[C@]2(C)[C@H]3C(=O)C=C4[C@@H]5C[C@@](C)(C(=O)O)CC[C@]5(C)CC[C@@]4(C)[C@]3(C)CC[C@@H]12 [Enoxolone (Glycyrrhetin)] | 97.3% and 106% | 102 | 109 | 105 | 104 | 103 | 110 | 106
15 | Cc1noc(C)c1-c1ccc(-c2cc(C(N)=O)c(NC(N)=O)s2)c(O[C@H]2CCNC2)c1 | 101% | 93.8 | 94.9 | 103 | 89.5 | 99.7 | 101 | 105
16 | C=CC(C)(O)CCC=C(C)C (configuration not stated) [Linalool] | 100% and 105% | 107 | 101 | 105 | 103 | 104 | 109 | 97.4
17 | Nc1nc2c(ncn2COC(CO)CO)c(=O)[nH]1 [Ganciclovir] | 105% and 99.9% | 106 | 100 | 108 | 112 | 104 | 91.1 | 104
18 | O=C(OC[C@H]1O[C@@H](OC(=O)c2cc(O)c(O)c(OC(=O)c3cc(O)c(O)c(O)c3)c2)[C@H](OC(=O)c2cc(O)c(O)c(OC(=O)c3cc(O)c(O)c(O)c3)c2)[C@@H](OC(=O)c2cc(O)c(O)c(OC(=O)c3cc(O)c(O)c(O)c3)c2)[C@@H]1OC(=O)c1cc(O)c(O)c(OC(=O)c2cc(O)c(O)c(O)c2)c1)c1cc(O)c(O)c(OC(=O)c2cc(O)c(O)c(O)c2)c1 [Tannic acid] | 96.5% and 87.2% | 98.5 | 98.7 | 99.3 | 89.6 | 92.2 | 106 | 94.8
19 | Nc1nc(=S)c2ncn([C@H]3C[C@H](O)[C@@H](CO)O3)c2[nH]1 | 29.9% and 33.4% | 29.9 | 56.1 | 44.8 | 44.1 | 31.7 | 22.8 | 27.8
20 | CNC(=O)c1cnn(-c2nc(N)c3ncn([C@@H]4O[C@H](CO)[C@@H](O)[C@H]4O)c3n2)c1 [Regadenoson] | 106% and 105% | 104 | 102 | 103 | 103 | 103 | 104 | 119

Row | Compound | cell viability ([1]; SRSF2 genotype: SRSF2 P95H/wt) | cell viability ([1]; SRSF2 genotype: SRSF2 wt/wt) [%] | cell viability ([2]; SRSF2 genotype: SRSF2 P95H/wt) [%] | cell viability ([2]; SRSF2 genotype: SRSF2 wt/wt) [%] | cell viability ([3]; SRSF2 genotype: SRSF2 P95H/wt) [%] | cell viability ([3]; SRSF2 genotype: SRSF2 wt/wt) [%] | cell viability ([4]; SRSF2 genotype: P95H/wt) [%] | cell viability ([4]; SRSF2 genotype: wt/wt) [%]
21 | CC1(C)S[C@@H]2[C@H](NC(=O)[C@H](N)c3ccc(O)cc3)C(=O)N2[C@H]1C(=O)O [Amoxicillin sodium (Amox)] | 99.4% and 102% | 105 | 105 | 109 | 96 | 103 | 105 | 93.4
22 | COc1ccnc(C[S+]([O-])c2nc3cc(OC(F)F)ccc3[nH]2)c1OC (configuration not stated) [Pantoprazole (Protonix)] | 103% and 104% | 102 | 109 | 103 | 115 | 112 | 113 | 96.5
23 | Cc1cc(C(=O)O)n[nH]1 | 108% and 101% | 103 | 104 | 111 | 96.4 | 111 | 101 | 104
24 | COCCNCc1ccc(-c2cc3nccc(Oc4ccc(NC(=O)C5(C(=O)Nc6ccc(F)cc6)CC5)cc4F)c3s2)nc1 [Sitravatinib (MGCD516)] | 14.2% and 25.4% | 10.6 | 67.2 | 78.5 | 5.4 | 8.33 | 14.1 | 27.3
25 | C/C1=C2N=C(/C=C3N=C(/C(C)=C4\[N-]C(C(CC(N)=O)C4(C)CCC(=O)NCC(C)OP(=O)([O-])OC4C(CO)OC(n5cnc6cc(C)c(C)cc65)C4O)C4(C)N=C1C(CCC(N)=O)C4(C)CC(N)=O)C(CCC(N)=O)C\3(C)C)C(CCC(N)=O)C/2(C)CC(N)=O.[CH3-].[Co+3] (configuration not stated) [Methylcobalamin] | 89.6% and 88.5% | 101 | 88.4 | 88.6 | 90.8 | 94.3 | 95.2 | 97
26 | CC(Oc1cc(-c2cnn(C3CCNCC3)c2)cnc1N)c1c(Cl)ccc(F)c1Cl [(S)-crizotinib] | 85.7% and 81% | 74.8 | 84.4 | 92 | 78.2 | 86.2 | 88.8 | 75.3
27 | COC(=O)C1=CO[C@@H](O[C@@H]2O[C@H](CO)[C@@H](O)[C@H](O)[C@H]2O)[C@H]2[C@@H]1C(=O)C[C@@H]2C [Verbenalin] | 104% and 98.5% | 104 | 99.9 | 100 | 110 | 103 | 98.4 | 100
28 | CC[C@H](C)C(=O)O[C@H]1C[C@@H](C)C=C2C=C[C@H](C)[C@H](CC[C@@H]3C[C@@H](O)CC(=O)O3)[C@H]21 [Lovastatin (Mevacor)] | 86.3% and 96.8% | 68.8 | 74 | 68.5 | 82.9 | 100 | 64.3 | 77.8
29 | CO/N=C(\C(=O)N[C@@H]1C(=O)N2C(C(=O)OC(C)OC(C)=O)=C(COC(N)=O)CS[C@H]12)c1ccco1 (some centres not stated) [Cefuroxime axetil] | 103% and 102% | 96.2 | 99.6 | 104 | 101 | 107 | 111 | 105
30 | C=C1[C@H](CO)[C@@H](O)C[C@@H]1n1cnc2c(=O)[nH]c(N)nc21 [Entecavir hydrate] | 106% and 109% | 106 | 101 | 96.7 | 94.7 | 106 | 87.7 | 94.7
31 | CO[C@]1(CC[C@@H](C)CO[C@@H]2O[C@H](CO)[C@@H](O)[C@H](O)[C@H]2O)O[C@H]2C[C@H]3[C@@H]4CC=C5C[C@@H](O[C@@H]6O[C@H](CO)[C@@H](O[C@@H]7O[C@@H](C)[C@H](O)[C@@H](O)[C@H]7O)[C@H](O)[C@H]6O[C@@H]6O[C@@H](C)[C@H](O)[C@@H](O)[C@H]6O)CC[C@]5(C)[C@H]4CC[C@]3(C)[C@H]2[C@@H]1C [Methylprotodioscin] | 0.68% and 0.5% | 1.3 | 0.54 | 0.79 | 0.52 | 0.56 | 0.5 | 0.54
32 | CN(C(Cc1ccc(OS(=O)(=O)c2cccc3cnccc23)cc1)C(=O)N1CCN(c2ccccc2)CC1)S(=O)(=O)c1cccc2cnccc12 (configuration not stated) | 80.8% and 87.8% | 83.5 | 74.4 | 72.7 | 79.8 | 74.6 | 75.7 | 76.4
33 | CNC(=O)c1ccccc1Oc1nc(Nc2cc(OC)c(OC)c(OC)c2)ncc1Br |  | 90.6 | 52.5 | 55.3 | 8.58 | 5.16 | 11.6 | 19
34 | Cc1ccc(/C=N/NC(=O)c2ccccc2Oc2ccccc2)o1 | 96.8% and 102% | 96.3 | 96.3 | 105 | 102 | 98.7 | 112 | 109
35 | O=C1C(=Cc2ccncc2)CCCC1=Cc1ccncc1 | 7.78% and 5.31% | 20.5 | 1.92 | 0.58 | 2.47 | 0.31 | 0.15 | 0.12
36 | CCOc1ccn(-c2ccc(F)cc2)c(=O)c1C(=O)Nc1ccc(Oc2ccnc(N)c2Cl)c(F)c1 |  | 42 | 69.1 | 82.8 | 11.3 | 6.04 | 20.9 | 28.1
37 | CC1=C(C(=O)OC(C)C)C(c2cccc([N+](=O)[O-])c2)C(C(=O)OC2CN(C(c3ccccc3)c3ccccc3)C2)=C(N)N1 (configuration not stated) [Azelnidipine] | 74.3% and 58.4% | 58.8 | 58.1 | 80.1 | 82.1 | 82.3 | 71.3 | 58
38 | O=C(CCCCCCNC(=O)c1cnc(N(c2ccccc2)c2ccccc2)nc1)NO |  | 52.1 | 17.6 | 35.3 | 2.73 | 2.08 | 0.54 | 1.52
39 | Cc1cccc(C)c1N(CC(=O)Nc1ccc(-c2ncon2)cc1)C(=O)C1CCS(=O)(=O)CC1 [Amenamevir] | 99.9% and 92.8% | 98.8 | 94.5 | 106 | 96.4 | 105 | 88.5 | 93.4
40 | Cc1ccc(S(=O)(=O)C=CC#N)cc1 | 1.6% and 0.48% | 0.6 | 0.37 | 0.39 | 0.28 | 0.27 | 0.28 | 0.35

Source: the supplement of paper PMC10981050
